ALDH1A1 inh – ALDH1A1 (human) enzyme inhibition | Purified ALDH1A1, NADH fluorescence, propionaldehyde substrate | hit rate 7.3% among 220,000 | Potency, µM (top dose mostly 75.3 µM), inactives show at the highest dose activity, negative = inhibition, most hits filed as inhibitors | P00352;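 further: potency means the concentration at half of the fitted maximal effect; plate controls were no enzyme wells and a reference inhibitor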
PNC assembly inh – blocks assembly of the perinucleolar compartment; PC3M PTB-GFP, PNC prevalence imaging, 16 h; stronger effect = lower value; activity change (PNC), negative = inhibition, % at 10 µM; hit rate 3.1% among 140,000; AID 2417;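 active means readout at or below -70, meaning at least 70% loss of cells showing the perinucleolar compartment, a nuclear body marking cancer cells; inconclusive means readout between -30 and a set limit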;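 further: plate controls were DMSO wells for no effect and camptothecin positive control wells for full effect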
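Read-out is percentage of cells bearing a perinucleolar compartment, from automated 20x imaging of fixed, Hoechst-stained PC3M PTB-GFP cells. Cells were seeded 4 h, then exposed 16 h to compound (23 nl of library stock) in duplicate plates.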
GoLoco inh red – inhibitors of human Gai1-RGS12 GoLoco interaction (red fluorophore). Potency, µM (top dose mostly 61.6 µM), without a hit: at the highest dose activity, negative = inhibition, most hits filed as inhibitors. hit rate 0.44% among 230,000. Gai1:RGS12 GoLoco peptide FP, rhodamine, 10 min. P63096; active means well fitted inhibition curve with a large enough effect, not every such curve was filed as active; inactive means no such curve, though single readings can be large or run the other way; further: potency means the concentration at half of the fitted maximal effect; on the % scale 0 is the no-effect control and ±100 the full control effect; nearly all actives have a fitted effect of over 30% in size
HttQ103 aggreg – mutant huntingtin aggregation inhibition; PC12 HttQ103-GFP aggregates, Acumen cytometry, 40 h; Potency, µM (top dose mostly 46.1 µM), for inactives: at the top dose activity change, negative = inhibition, usual class: inhibitors; hit rate 1.1% among 220,000; AID 1688; active means well fitted curve in the direction sought with a large enough effect; inconclusive means small, poorly fitted or top-dose-only effect, or another doubt; inactive means no such curve, though single readings can be large; an effect the other way counts as inactive or inconclusive; further: potency means the concentration at half of the fitted maximal effect; on the % scale 0 is the no-effect control and ±100 the full control effect; nearly all actives have a fitted effect of over 60% in size
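Using laser scanning cytometry, GFP-positive aggregates were counted after lysis of PC12 cells induced with 100 nM tebufenozide to express HTT exon 1 Q103–GFP. Compounds were tested in titration.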
HPGD inh – inhibitors of human 15-hydroxyprostaglandin dehydrogenase (HPGD); hit rate 4.3% among 150,000; P15428; purified HPGD, NADH fluorescence kinetic, PGE2 substrate; Potency, µM, inactives show at the top dose activity change, negative = inhibition, hits mostly inhibitors; AID 894; further: potency means the concentration at half of the fitted maximal effect; on the % scale 0 is the no-effect control and ±100 the full control effect
Target sequence (P15428 whole entry, looked up): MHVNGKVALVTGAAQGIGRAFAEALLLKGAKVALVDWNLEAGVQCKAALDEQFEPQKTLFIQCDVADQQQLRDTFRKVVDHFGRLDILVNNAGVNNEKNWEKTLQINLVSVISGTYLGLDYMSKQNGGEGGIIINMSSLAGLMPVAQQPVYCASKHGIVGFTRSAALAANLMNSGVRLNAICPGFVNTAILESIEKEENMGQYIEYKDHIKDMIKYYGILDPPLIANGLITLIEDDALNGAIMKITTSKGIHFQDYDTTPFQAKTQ
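NADH formation kinetics: reaction with 30 uM PGE2 and 1 mM NAD+ (final), 20 nM enzyme, Tris-HCl pH 8 with Tween 20, after 15 min compound preincubation at room temperature. Fluorescence change, last versus first of five reads.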
HTT cytoprotect – protects HTT-Q103 PC12 cells, measured by ATP; PC12 HTT-Q103 induced, cytoprotection, ATP luminescence, 40 h; Potency, µM (highest dose often 56.4 µM), for inactives: cytoprotection (ATP increase), usual class: activators; hit rate 0.14% among 230,000; active means well fitted curve in the direction sought with a large enough effect; inconclusive means small, poorly fitted or top-dose-only effect, or another doubt; inactive means no such curve, though single readings can be large; an effect the other way counts as inactive or inconclusive; further: potency means the concentration at half of the fitted maximal effect; % of control where 0% means no effect; nearly all actives have a fitted effect of over 45% in size
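Cells were plated at 1500 per well in phenol red-free DMEM with 5% equine and 5% calf serum. Tebufenozide (100 nM final) and compounds were added, then ATPlite reagent, and luminescence was read.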
Numbers without * were called inactive; ? = inconclusive; . = no result given; [ ] = another dose, or the depositor's remark. Shown are actives, neighbours in structure and some others; about 11% of the full set was active somewhere. Unless noted, the call rests on the fitted dose curve; in most records, active means well fitted inhibition curve with a large enough effect (not every such curve was filed as active); inconclusive means small, poorly fitted or top-dose-only effect, or another doubt; inactive means no such curve, though single readings can be large or run the other way.

SMILES | ALDH1A1 inh | PNC assembly inh | GoLoco inh red | HttQ103 aggreg | HPGD inh | HTT cytoprotect
CC1(C)[C@@H](O)CC[C@]2(C)C3C(=O)C=C4C5C[C@@](C)(C(=O)O)CC[C@]5(C)CC[C@@]4(C)[C@]3(C)CC[C@@H]12 (stereo partly drawn) | 0% | . | -5% | . | -1% | -3%[1.9 µM]
CCCCn1cnc2c(sc3nc4c(cc32)CSC(C)(C)C4)c1=O | 1.1µM* | -27 | -5% | 2% | -17% | -9%[10 µM]
c1ccc(-c2ccccc2-c2nc(-c3cccnc3)no2)cc1 | ? | -101* | -6% | 14% | -23% | -3%
Cc1onc(-c2c(F)cccc2Cl)c1C(=O)N1CCN(c2ncccn2)CC1 | 7% | . | 8% | -15%[9.22 µM] | . | -16%[10 µM]
O=C(CCC1CCCCC1)NC1=NCCS1 | -8% | -89* | 6% | 17% | -6% | .
O=C(OCc1ccccc1F)c1ccc2c(c1)-c1ccccc1C2=O | 0% | -18 | 5% | 0.79µM* | -16% | -7%
CCN1C(=O)[C@H]2[C@H]3[C@H](O)[C@H](O)C/C(=N/O[C@@H]4O[C@@H](COC(C)=O)[C@@H](OC(C)=O)[C@@H](OC(C)=O)[C@H]4OC(C)=O)[C@@H]3CC[C@@H]2C1=O | 8%[13.5 µM] | . | . | . | . | -1%[10 µM]
Cc1ccc(NC2Nc3cc(C)nn3S2)c(C)c1 (stereo not drawn) | ? | . | 0% | -15% | . | -16%
CN(C)c1ccc(C2NCC(CCl)O2)cc1 (stereo not drawn) | 1.4µM* | -22 | 3% | -2% | -5% | 15%
C[N+](C)(C)c1ccc(/C=N/Nc2nc(Cl)c(C#N)c(Cl)c2Cl)cc1 | 16µM* | ? | -40% | 7% | -24% | 10%[10 µM]
CCOC(=O)C1=C(C)NC(=S)NC1c1ccc(C)s1 (stereo not drawn) | 2.5µM* | . | 7% | 0% | . | 5%[10 µM]
CN(C)CC(=O)c1ccc(-c2ccccc2)cc1 | ? | 3 | -6% | 9% | -22% | 2%
CC(NC(=O)c1cc2c(s1)CCCC2)C(C)(C)C (stereo not drawn) | -4% | 30 | -5% | 0% | 14µM* | 11%
O=[N+]([O-])c1c(NCCCO)cc(Sc2ccc(Cl)cc2)c2nonc12 | 4.5µM* | ? | 0% | ? | -29% | -5%[10 µM]
O=C(CSc1nnnn1Cc1ccccc1)NCC(=O)c1ccccc1 | 8.9µM* | ? | 9% | -9% | -10% | -3%
CCOC(=O)Cc1nnc(NC(=O)C(CC)Sc2nncn2C)s1 (stereo not drawn) | -11% | -85* | -4% | -3% | -16% | 0%[10 µM]
C/C(=N\OC(=O)C1CC1)C1CC1c1ccc(F)cc1 (stereo not drawn) | 6% | . | 6% | 1% | . | 20%[10 µM]
O=C(NC(=S)Nc1ccc2c(c1)OCCO2)c1ccco1 | . | . | 29% | 23%[9.22 µM] | . | -24%[10 µM]
c1ccc(-n2nnnc2SCc2cn3cccnc3n2)cc1 | ? | -4 | 6% | -2% | ? | 23%[10 µM]
COc1ccc(C(=O)Oc2ccc(=O)n(-c3ccccc3)n2)cc1 | ? | ? | 1% | 1% | -11% | 18%
O=C1OC(OC(=O)c2cccnc2Nc2cccc(C(F)(F)F)c2)c2ccccc21 (stereo not drawn) | . | . | . | 20% | . | -7%
COC(=O)C1=C(C)NC(=O)C1(NC(=O)c1ccncc1)C(F)(F)F (stereo not drawn) | -5% | . | 0% | -19% | . | -25%
CC(=O)c1ccc(OC2C=CC(c3ccc(Cl)cc3)OC2CO)cc1 (stereo not drawn) | 1%[13.5 µM] | . | . | . | . | ?
CCOC(=O)C1CCN(C2CC(=O)N(c3cccc(Cl)c3)C2=O)CC1 (stereo not drawn) | 20µM* | 32 | -1% | -14% | -6% | 4%
Fc1cccc(Cl)c1/C=N\N=C1c2ccccc2-c2ccccc21 | 3%[13.5 µM] | . | 4%[14.2 µM] | . | -6% | 2%[10 µM]
OC[C@H]1O[C@@](CO)(O[C@H]2O[C@H](CO)[C@@H](O)[C@H](O)[C@H]2O)[C@@H](O)[C@@H]1O | . | . | . | 25% | . | 11%

High-throughput results from PubChem BioAssay.
